Our source for the outcome values is PubChem BioAssay AID602241 (Southern Research Specialized Biocontainment Screening …, 2012).

Molecules are shown by their SMILES. Entries with a potency or affinity are not part of this list. Activity calls are given as the source filed them. How the calls were made is not given here.

The assay can be described thus: Confirmatory cell based cytopathic effect inhibition, VEEV TC 83 infected cells (AID 602241). For orientation: Protection from cytopathic effect is a common read-out in antiviral testing.

Consider `O=c1c2cc([N+](=O)[O-])ccc2nc(CN2CCN(c3ccccc3)CC2)n1-c1ccccc1F`, for which the call was inactive.
Consider `O=C(Oc1ccc2ccccc2c1Br)N1CCCCCC1`, for which the molecule was called inactive.
